Test results taken from the supplement of paper PMC6555819.

What was measured:
Experiment in all cases: PBM binding z-score (relative to random genomic background probes); higher = stronger binding; sequences stand for … in GC…GCGATTGACAGCGTAGAATGAAGG
[1] = tested on: RARb homodimer (NR concentration 270 nM)
In short: (§1)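 Custom Agilent 4×180K protein-binding microarrays carried double-stranded probes, each with a 34-nt variable region. These regions held direct-repeat seeds, single-nucleotide variants, half-site ablations and random human genomic background sequences. Ligand-free nuclear receptor dimers were incubated on the arrays for 1 h, antibodies against each partner (one per run) detected binding, and scanned fluorescence was regression-normalized. Binding z-scores take the random background probes as reference.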

[2] = tested on: RARg:RXRa (NR concentration 270 nM, RXRa partner concentration 90 nM)
In short: as §1

[3] = tested on: RARg homodimer (NR concentration 270 nM)
In short: as §1

[4] = tested on: RXRa DBDmut IVT, anti-RXR (DBD mutation: RXRa K156A/R161A, NR concentration 90 nM)
In short: as §1

[5] = tested on: RXRa homodimer (NR concentration 180 nM)
In short: as §1

[6] = tested on: THRa:RXRa (NR concentration 90 nM, RXRa partner concentration 90 nM)
In short: as §1

[7] = tested on: THRa homodimer (NR concentration 90 nM)
In short: as §1

[8] = tested on: VDR homodimer (NR concentration 270 nM)
In short: as §1

Row | Sequence | PBM binding z-score [1] | PBM binding z-score [2] | PBM binding z-score [3] | PBM binding z-score [4] | PBM binding z-score [5] | PBM binding z-score [6] | PBM binding z-score [7] | PBM binding z-score [8]
1 | CTATCAAGGTGAACAAGGTCGTTGATTACTATTC | 1.7 | 1.76 | 1.54 | 1.5 | 1.7 | 3.12 | 1.85 | 2.72
2 | CCGAGTGGGGCAAGGTTACCATAACGCACAGCCA | 1.3 | 1.07 | 1.2 | -0.421 | 1.3 | 1.53 | 0.265 | 0.121
3 | GGAACGAGGGCGAGTTGATAGCAGAGTTTGATGG | -0.0873 | -0.0842 | 0.176 | 1.73 | 0.0566 | -0.305 | -0.578 | 1.12
4 | CCGAGTAGGGTATGGGGCATTCAGGCAACGGTGA | 0.595 | -0.153 | -0.189 | -0.938 | 0.102 | 0.159 | 0.0739 | 0.36
5 | CCTTACGGGTCACTCCCGGTTATAGCATCGGAGT | 2.94 | 4.42 | 4.31 | 1.43 | 4.33 | 3.71 | 0.272 | 1.14
6 | TCTTGTAGACCAAAGGTTAAGAAAGCCGAAGCCT | 1.34 | 1.88 | 0.82 | 0.533 | 2.54 | 1.3 | -0.878 | -0.489
7 | TCTTGTAGATCAGGCAGGTTAAGAAAGCCTGAGT | -0.0605 | -0.161 | -0.489 | 0.355 | 0.102 | 0.149 | -0.429 | 0.00584
8 | CCTCGGAGGACAACAGGAGGTCAGAGCCGCCAGA | 3.53 | 3.51 | 3.53 | 0.0894 | 1.71 | 2.8 | 0.858 | 0.836
9 | CATACTGGGTCAGCTAGGCCAGAGTAGGGACGGC | 2.13 | 2.65 | 3.42 | -0.42 | 1.39 | 1.53 | 0.0605 | -0.0161
10 | TTACCAAGGTGAGCTGAGGTCGCTGATCCAACTC | 1.76 | 1.33 | 1.22 | -0.393 | 1.2 | 4.95 | 2.17 | 0.556
11 | CCTACTGGGCCATCAGGTCAATGATATCAACGTT | 2.67 | 2.1 | 2.2 | -0.0866 | 1.31 | 3.17 | 2.24 | 0.718
12 | TCATATAGGTAAAAGGTGAACGTCGGTGTGGTAA | 2.19 | 2.22 | 1.26 | 1.84 | 2.94 | 1.84 | 0.67 | 0.547
13 | AGTAGTTGGTCAGCTGAGGTCACACACAATTCGG | 4.45 | 4.21 | 4.62 | 1.36 | 4.2 | 4.88 | 5 | 3.98
14 | CCTCGGAGGACAGAAGGTCACAGCTGTCCGCTTT | 4.26 | 4.72 | 4.05 | 0.581 | 3.83 | 3.36 | 0.632 | 0.765
15 | ATCGACAGGTCGACGAGGTGAGTATACACCGTTT | 0.949 | 1.55 | 1.78 | 0.12 | 1.58 | 2.58 | 0.428 | 0.49
16 | CATACAGGGTCTGCTAGGCCAGAGTAGGGACGGC | -0.0672 | -0.0355 | 0.276 | -0.952 | 0.034 | 0.13 | -0.32 | -0.486
17 | TAGCCTAGGTCATTGGGCCAGGATAGTACGCATC | 2.8 | 3.79 | 4.56 | 1.25 | 2.67 | 2.74 | 0.55 | 0.858
18 | ATCTCTAGGTAAAGATAGTTCAGTCAATGCAAAT | 0.999 | 0.494 | 0.808 | 0.26 | 0.151 | 0.889 | -0.0396 | 0.66
19 | ATCTCTAGGTAGGACTCAGTTCAGTGAAGAACGC | 0.778 | 0.159 | 0.0916 | 0.747 | 0.071 | 0.569 | 0.909 | 1.66

Row | Sequence | PBM binding z-score [1] | PBM binding z-score [2] | PBM binding z-score [3] | PBM binding z-score [4] | PBM binding z-score [5] | PBM binding z-score [6] | PBM binding z-score [7] | PBM binding z-score [8]
20 | TCATATAGGTAAACAGGTGAAAGACCGTAAGTTA | 0.437 | 0.712 | 0.452 | 1.32 | 1.17 | 0.539 | 0.114 | 0.225
21 | CGTTACGGGTCACTGACAGGTTATAGCATTTGGA | 3.43 | 5.78 | 4.8 | 1.74 | 5.12 | 3 | 0.0977 | 0.672
22 | CTGACTGGGGCAAAGGTTACCATACTCAGTACGA | 2.6 | 3.83 | 2.21 | 0.587 | 4.06 | 2.08 | 0.233 | 0.376
23 | TTTCAAAGTTCAAAGGTAACGTAAGTATCCACAC | 3.87 | 6.29 | 5.88 | 4.68 | 7.2 | 3.58 | 0.252 | 4.68
24 | GGAACGAGCGCAAGTTGATAGCAGAGTTTGATGG | -0.846 | -0.499 | -0.47 | 0.0943 | -0.499 | -1.01 | -0.971 | -0.311
25 | GTACCAAGGTGTATAGGTCGTTGATGAGTAGGCG | 0.761 | 0.597 | 0.288 | 0.186 | 0.791 | 0.249 | -0.307 | 0.945
26 | CCTTGCAGGCCAATCTGGGTCACTCAAGGCTTGA | 2.28 | 1.15 | 1.42 | 0.233 | 0.742 | 3.61 | 0.612 | -0.0782
27 | CCTACTGGGCCATTCCGAGGTCATTGATCATATG | 3.36 | 3.43 | 2.28 | 1.08 | 2.86 | 3.68 | 3.62 | 4.08
28 | ATCTCTAGGTAAAGATAGTTCAGTGGATGCAAAT | 0.847 | 0.4 | 0.785 | -0.122 | 0.17 | 0.667 | 0.0913 | 0.205
29 | TTAGCAAGGTGAAGGTCGTTGATCCCTCTGTAGA | 1.68 | 1.09 | 1.04 | -0.172 | 1.53 | 2.03 | 0.432 | 0.356
30 | TAACCAAGGTGAGCTGAGGTCGTTGATCCAACTC | 1.63 | 1.33 | 0.926 | -0.0437 | 1.58 | 4.65 | 1.86 | 1.81
31 | GCGACTGGGGCTAAGCAGGTTACCATAAGGTTGG | 0.946 | 0.126 | 0.179 | -0.481 | -0.00806 | 1.12 | 0.145 | -0.2
32 | TAGGCTAGGTCATGGGCCAGTATACCACGCGAAC | 2.94 | 4.33 | 4.94 | 0.455 | 3.29 | 3.11 | 1.2 | 0.234
33 | GCTGCTAGGTCAGGTGGGTCAGCTAACGGGTACG | 3.64 | 3.41 | 4.26 | 0.0363 | 2.07 | 2.57 | 0.719 | 0.861
34 | CCTTACGGGTCAAGGTGATAGCACGGGTGGTACG | 3.13 | 4.81 | 4.64 | 0.497 | 5.2 | 2.94 | 0.765 | 0.801
35 | CCTAGCAGGCTAATCTGGGTCACTCAAGGCTTGA | 1.8 | 0.393 | 0.769 | 0.246 | 0.687 | 3.19 | 0.623 | 0.114
36 | AGTCAAAGTTCGGGACGAGGTAACGTAAAGCACG | 0.989 | 2.06 | 1.49 | 0.847 | 1.07 | 2.89 | 1.13 | 0.532
37 | GCTCGGACGACAAGGTCAGAGCTTTGTCCGTAGA | 2.73 | 2.72 | 3.07 | 0.365 | 2.23 | 2.54 | 0.94 | 0.617
38 | TAATATAGGTAAAGGTGAAAGTCGAACGATATGA | 1.71 | 1.62 | 1.66 | -0.417 | 2.32 | 1.45 | 0.232 | 0.489

Row | Sequence | PBM binding z-score [1] | PBM binding z-score [2] | PBM binding z-score [3] | PBM binding z-score [4] | PBM binding z-score [5] | PBM binding z-score [6] | PBM binding z-score [7] | PBM binding z-score [8]
39 | CGTCCAAGGGCAGAGAGGTCAGTGAATGCCGAGT | 4.03 | 3.5 | 4.06 | 1.49 | 2.27 | 2.68 | 0.704 | 3.19
40 | AATACAGGGTCTTCGTAGGCCAGAGTACGCACAG | 0.449 | 0.222 | 0.45 | 0.168 | 0.437 | 1.6 | -0.387 | 0.396
41 | CTTCCAAGGTCAGAGAGGTCAGTGAATGCCGAGT | 5.27 | 6.1 | 7.29 | 2.97 | 5.22 | 4.3 | 2.74 | 5.58
42 | TCTATTAGTTGAAGGGCAACCGTCGAGTCCGTTT | 1.41 | 0.513 | 0.573 | 1.63 | 0.558 | 0.234 | 0.122 | 1.61
43 | ATCGAAAGGTAGAAGGTGAGTATACCCACCCGAA | 0.237 | 0.633 | 0.664 | -0.929 | 0.752 | 0.231 | -0.265 | -0.279
44 | CTCGAAAGGTCGGTTGAGGTGAGTACACGGATAA | 2.53 | 2.89 | 2.79 | 0.908 | 2.34 | 5.21 | 1.47 | 1.71
45 | CCTTACGGGTCAAGGATATAGCACGGGTGGTACG | 3.04 | 4.53 | 4.5 | 0.465 | 4.68 | 2.38 | 0.293 | 0.886
46 | CCGACTGGGGCAAGGTTACCAAAACGCACAGCCA | 1.38 | 1.04 | 1.18 | -0.429 | 1.23 | 1.29 | 0.178 | -0.217
47 | TCTCGGAGGACACGAAAGTTCAGAGCTCGACATC | 3.16 | 2.2 | 3.44 | 1.32 | 1.14 | 2.22 | 0.943 | 2.55
48 | CCTAGCAGGCCAGAGTCACTCAAGCATTTCGCTT | -0.596 | -0.447 | -0.706 | -0.204 | -0.442 | -0.569 | -0.769 | -0.726
49 | CAAACTAGGTCACCGGAAGGTCAAAGACCGCATG | 5.49 | 8.28 | 7.5 | 1.49 | 6.27 | 4.46 | 2.95 | 2.59
50 | TCTTGTAGATCGAGCAGGTTAAGAAAGCCTGAGT | -0.141 | -0.28 | -0.423 | 0.213 | 0.0253 | 0.0849 | -0.506 | -0.257
51 | TAGCCTAGGTCATGCGGGCCATTATAGTGTCGGC | 3.04 | 4.02 | 4.28 | 1.05 | 3.23 | 3.16 | 1.17 | 1.49
52 | TCGAGTAGGTTAGTCGGGGCATTCAACCAACATA | 0.661 | 0.183 | 0.0739 | 0.482 | 0.119 | 1.28 | 0.217 | 0.466
53 | GGAACGAGGGCAAGGTGATAGCAGAGTTTGATGG | 2.04 | 1.26 | 2.2 | 1.62 | 0.928 | 1.89 | 0.882 | 2.05
54 | CCTACTGGGCCACAAAGGTCATTGATGCCGATAA | 4.64 | 5.33 | 4.68 | 1.13 | 6.32 | 3.38 | 0.818 | 3.31
55 | TCTAGTTGGTCACGGAGGTGACACACGACGGGTA | 1.71 | 1.6 | 1.86 | 0.0966 | 1.37 | 1.47 | 0.665 | 0.176
56 | TCGAGTAGGTTACCAATTGGGCATTCAGCTTTCT | -0.00589 | 0.186 | -0.124 | 0.484 | 0.205 | -0.0916 | -0.446 | -0.653
